For 21 compounds, growth inhibition, inhibition and outcome results are on record in PubChem BioAssay.

By inhibition is commonly meant the change of the read-out against control, counted positive when it falls.

Assay [1] is described as follows: antimalarial activity against Dd2 strain (AID 2302;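 active = growth inhibition above 50% at the single 2 µM test dose, taken to imply half-maximal potency below 2 µM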;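 note: 0% = DMSO untreated growth and 100% = chloroquine plus artemisinin killed control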). As to conditions: P. falciparum Dd2 in RBCs, LDH growth readout, 72 h; at 2 µM; hits give high values.
Assay [2] can be described thus: HepG2 cytotoxicity, primary screen, cytotoxicity control for P. falciparum antimalarial project, cell-based, ATP luminescence (AID 2303;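 active = inhibition above 50%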;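 note: 0% = DMSO wells and 100% = digitonin-killed cells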). As to conditions: HepG2 viability, 24-48 h, at 10 µM, hits give high values.
Assay [3] deals with L-lactate dehydrogenase (Plasmodium falciparum (isolate CDC / Honduras)) (UniProt Q27743). Nature of the assay: PfLDH activity inhibition – cell lysate, 3D7 strain, counter-screen for P. falciparum growth inhibition project (AID 2304).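 Note: 0% = vehicle and 100% = reference inhibitor.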 Conditions: P. falciparum 3D7 crude extract, LDH APAD/NBT absorbance; at 2 µM; hits give high values. On the technique in general: The purpose of a counterscreen is to sort out artefacts and off-target activity.
Sequence of L-lactate dehydrogenase (Plasmodium falciparum (isolate CDC / Honduras)) (Q27743 whole entry, looked up): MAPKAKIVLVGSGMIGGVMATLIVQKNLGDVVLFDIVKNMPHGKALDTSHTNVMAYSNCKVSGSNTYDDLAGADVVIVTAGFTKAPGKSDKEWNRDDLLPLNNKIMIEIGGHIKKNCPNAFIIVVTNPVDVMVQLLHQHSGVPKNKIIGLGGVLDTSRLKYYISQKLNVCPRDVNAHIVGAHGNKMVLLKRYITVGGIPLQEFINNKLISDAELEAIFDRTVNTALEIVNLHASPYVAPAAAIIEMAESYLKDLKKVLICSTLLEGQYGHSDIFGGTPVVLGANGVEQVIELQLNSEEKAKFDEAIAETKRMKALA

The nature of assay [4]: inhibition of 3D7 malaria parasite growth – strain 3D7 (AID 2306).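 Note: 0% = DMSO wells and 100% = chloroquine plus artemisinin control wells.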 Conditions: P. falciparum 3D7 erythrocytic growth, LDH absorbance, 72 h; at 2 µM; hits give high values.
Assay [5] concerns the target Calcium-dependent protein kinase 1 (Plasmodium falciparum (isolate 3D7)) (UniProt P62344). In words: PfCDPK1 kinase inhibitors, biochemical, TCAMS library (AID 1159585; cut-off not given, nearly all actives have IC50 up to about 0.98 µM;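 note: inhibitors leave more ATP so luminescence rises with inhibition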). Conditions: recombinant PfCDPK1, Kinase-Glo ATP depletion luminescence. Background: Kinase-Glo reads ATP consumption through a luciferase reaction.
The target in assay [6] is Plasmodium falciparum protein kinase 6 (PK6, PF3D7_1337100) (UniProt Q8IDW1). Nature of the assay: PfPK6 kinase inhibitors, biochemical, TCAMS library (AID 1159586). Conditions: recombinant PfPK6, Kinase-Glo ATP depletion luminescence.
Sequence of Plasmodium falciparum protein kinase 6 (PK6, PF3D7_1337100) (Q8IDW1 1-305): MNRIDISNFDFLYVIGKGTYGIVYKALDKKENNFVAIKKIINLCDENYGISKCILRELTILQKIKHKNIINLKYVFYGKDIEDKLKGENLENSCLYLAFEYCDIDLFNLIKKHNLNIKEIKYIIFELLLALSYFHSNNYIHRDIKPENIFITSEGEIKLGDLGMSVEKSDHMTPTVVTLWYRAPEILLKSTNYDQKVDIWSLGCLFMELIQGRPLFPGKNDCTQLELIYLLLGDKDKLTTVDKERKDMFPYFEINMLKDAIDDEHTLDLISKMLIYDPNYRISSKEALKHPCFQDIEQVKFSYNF
Assay [7] addresses Protein kinase 7 (PK7), Plasmodium falciparum 3D7 (PF3D7_0213400) (UniProt Q7YTF7). In words: inhibition of Plasmodium PK7 catalytic activity – biochemical, TCAMS antimalarial set, Kinase-Glo luminescence (AID 1159587). Conditions: recombinant PfPK7, Kinase-Glo ATP depletion luminescence.
Assay [8] has as its target Calcium-dependent protein kinase 4 (Plasmodium falciparum (isolate 3D7)) (UniProt Q8IBS5). Nature of the assay: PfCDPK4 kinase inhibitors, biochemical, TCAMS library (AID 1159588; cut-off not given, nearly all actives have IC50 up to about 0.91 µM). As to conditions: recombinant PfCDPK4, Kinase-Glo ATP depletion luminescence.

A number with no mark means an inactive call. For part of these data: Entries with a potency or affinity are not part of this list. Active and inactive are the calls of the source. Unless noted, the rule behind the calls is not given here.

Sequence of Calcium-dependent protein kinase 1 (Plasmodium falciparum (isolate 3D7)) (P62344 whole entry, looked up): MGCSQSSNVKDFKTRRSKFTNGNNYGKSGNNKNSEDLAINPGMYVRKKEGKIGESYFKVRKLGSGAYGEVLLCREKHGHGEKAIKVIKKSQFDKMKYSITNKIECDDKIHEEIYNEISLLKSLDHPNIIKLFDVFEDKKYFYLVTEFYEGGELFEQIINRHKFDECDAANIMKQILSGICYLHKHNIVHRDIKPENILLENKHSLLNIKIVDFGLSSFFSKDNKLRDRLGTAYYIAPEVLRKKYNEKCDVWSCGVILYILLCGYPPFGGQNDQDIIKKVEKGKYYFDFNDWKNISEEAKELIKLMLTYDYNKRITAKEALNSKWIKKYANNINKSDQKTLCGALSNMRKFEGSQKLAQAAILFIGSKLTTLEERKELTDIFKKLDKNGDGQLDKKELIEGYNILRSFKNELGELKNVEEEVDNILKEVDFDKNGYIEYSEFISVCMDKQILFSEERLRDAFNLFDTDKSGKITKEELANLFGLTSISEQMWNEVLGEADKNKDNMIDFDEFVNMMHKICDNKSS
Sequence of Protein kinase 7 (PK7), Plasmodium falciparum 3D7 (PF3D7_0213400) (Q7YTF7 1-343): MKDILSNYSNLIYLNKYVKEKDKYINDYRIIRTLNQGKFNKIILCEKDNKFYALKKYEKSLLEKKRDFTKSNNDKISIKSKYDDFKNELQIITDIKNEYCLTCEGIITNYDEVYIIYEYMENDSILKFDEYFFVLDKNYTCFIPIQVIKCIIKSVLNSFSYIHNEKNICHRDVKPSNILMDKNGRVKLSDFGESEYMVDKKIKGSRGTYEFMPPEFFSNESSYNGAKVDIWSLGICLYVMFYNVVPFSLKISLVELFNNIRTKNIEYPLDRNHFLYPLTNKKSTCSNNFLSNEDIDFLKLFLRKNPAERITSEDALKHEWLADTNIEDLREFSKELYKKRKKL
Sequence of Calcium-dependent protein kinase 4 (Plasmodium falciparum (isolate 3D7)) (Q8IBS5 whole entry, looked up): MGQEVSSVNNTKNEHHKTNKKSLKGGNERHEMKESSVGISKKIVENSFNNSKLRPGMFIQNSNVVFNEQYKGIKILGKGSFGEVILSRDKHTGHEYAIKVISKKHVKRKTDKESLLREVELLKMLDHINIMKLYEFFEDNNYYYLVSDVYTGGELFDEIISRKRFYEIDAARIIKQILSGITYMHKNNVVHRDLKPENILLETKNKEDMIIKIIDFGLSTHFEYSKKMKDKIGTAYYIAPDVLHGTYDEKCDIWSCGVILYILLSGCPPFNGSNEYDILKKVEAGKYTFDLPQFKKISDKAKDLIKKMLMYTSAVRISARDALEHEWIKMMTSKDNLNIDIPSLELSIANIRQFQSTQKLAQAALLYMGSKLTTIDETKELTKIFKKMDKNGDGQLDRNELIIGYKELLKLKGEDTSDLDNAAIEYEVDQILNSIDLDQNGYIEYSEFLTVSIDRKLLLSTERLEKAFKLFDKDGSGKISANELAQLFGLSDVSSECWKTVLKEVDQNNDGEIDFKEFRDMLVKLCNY

Turning to `O=c1cc(NCCCNCc2ccc(C(F)(F)F)cc2F)[nH]c2ccccc12`, the values for the growth inhibition in assay [1] and in assay [4] were 48% and 93% (active), respectively. Besides, the inhibition in assay [2] is 1%; in assay [3], 8%. Besides, the outcome in assay [5], in assay [6], in assay [7] and in assay [8] was inactive.

On to `COc1ccc2nccc([C@@H](O)CN3CCC(NC/C=C/c4cccnc4)CC3)c2c1`, for which the growth inhibition was 19% in assay [1] and 100% (active) in assay [4]. The values for the inhibition in assay [2] and in assay [3] were -7% and -2%, respectively. Also, the result in assay [5], in assay [6], in assay [7] and in assay [8] was inactive.

With `CN(C)CCNCc1ccc(-c2ccc(-c3nc4ccc(F)cc4[nH]3)cc2)cc1`, the values for the growth inhibition in assay [1] and in assay [4] were 99% (active) and 101% (active), respectively. Further, the results for the inhibition in assay [2] and in assay [3] were 8% and -4%, respectively. The outcome in assay [5], in assay [6], in assay [7] and in assay [8] was inactive.

Regarding `O=C(/C=C/c1ccc(Cl)c(Cl)c1)NCCCCCN1CCC(NC(=O)Nc2ccccc2F)CC1`, the growth inhibition was 25% in assay [1] and 95% (active) in assay [4]. In addition, the inhibition in assay [2] was 14%; in assay [3], -5%. The result in assay [5], in assay [6], in assay [7] and in assay [8] was inactive.

As to `Oc1c(Cl)cc(-c2ccccc2)cc1CNC1CCCCC1`, the growth inhibition in assay [1] is 95% (active); in assay [4] it was 97% (active). The figures for the inhibition in assay [2] and in assay [3] were 5% and -5%, respectively. In addition, the result in assay [5], in assay [6], in assay [7] and in assay [8] was inactive.

With `CCc1cc2c(Sc3nnc(N)s3)ncnc2s1`, the growth inhibition was 65% (active) in assay [1] and 99% (active) in assay [4]. For the same compound, the inhibition in assay [2] is -20%; in assay [3] it was -4%. Moreover, the outcome in assay [5], in assay [6], in assay [7] and in assay [8] was inactive.

On to `O=C(/C=C/c1ccc(C(F)(F)F)cc1)NCCCCCN1CCN(C(=O)Nc2ccc(Cl)c(Cl)c2)CC1`, for which the values for the growth inhibition in assay [1] and in assay [4] were -4% and 95% (active), respectively. Further, the inhibition was 37% in assay [2] and 5% in assay [3]. Also, the result in assay [5], in assay [6], in assay [7] and in assay [8] was inactive.

`Clc1ccc(-c2nc3ccc(-c4ccc5nc(-c6ccc(Cl)cc6)[nH]c5c4)cc3[nH]2)cc1`: the growth inhibition was 99% (active) in assay [1] and 101% (active) in assay [4]. In addition, the values for the inhibition in assay [2] and in assay [3] were 59% (active) and -5%, respectively. Also, the outcome in assay [5], in assay [6], in assay [7] and in assay [8] was inactive.

Consider `CC(C)(C)c1nn(-c2ccccc2)c2[nH]c(=O)c(CNCCc3ccccc3)cc12`, for which the growth inhibition in assay [1] was 90% (active); in assay [4] it was 94% (active). Also, the results for the inhibition in assay [2] and in assay [3] were -7% and 0%, respectively. For the same compound, the outcome in assay [5], in assay [6], in assay [7] and in assay [8] was inactive.

Turning to `N#Cc1cccc(C(=O)Nc2ccc(-c3ccc(CN4CCCC4)cc3)cc2)c1`, the growth inhibition in assay [1] is 32%; in assay [4], 92% (active). The inhibition was 38% in assay [2] and -5% in assay [3]. In addition, the outcome in assay [5], in assay [6], in assay [7] and in assay [8] was inactive.

Consider `COc1cc2c(cc1C(F)(F)F)N(C(=O)Nc1cc(Br)cc(-c3cccnc3)c1)CC2`, for which the growth inhibition in assay [1] was 34%; in assay [4] it was 96% (active). Besides, the inhibition was 8% in assay [2] and -1% in assay [3]. Moreover, the outcome in assay [5], in assay [6], in assay [7] and in assay [8] was inactive.

Take `Cn1cccc1C(=O)C(=O)Nc1cccc(-c2ccc(-c3nc4ccc(C(F)(F)F)cc4[nH]3)cc2)c1`: the growth inhibition was 27% in assay [1] and 94% (active) in assay [4]. Moreover, the inhibition in assay [2] was 62% (active); in assay [3], -7%. In addition, the outcome in assay [5], in assay [6], in assay [7] and in assay [8] was inactive.

In the case of `Clc1ccc(-c2ncc(-c3ccncc3)[nH]2)cc1Cl`, the values for the growth inhibition in assay [1] and in assay [4] were 63% (active) and 96% (active), respectively. Also, the figures for the inhibition in assay [2] and in assay [3] were 1% and -5%, respectively. In addition, the result in assay [5], in assay [6], in assay [7] and in assay [8] was inactive.

On to `CN1CCC(Oc2cc(NC(=O)Nc3ccc(-c4ccncc4)c(Cl)c3)ccc2Cl)CC1`, for which the figures for the growth inhibition in assay [1] and in assay [4] were 100% (active) and 99% (active), respectively. The inhibition was 23% in assay [2] and -5% in assay [3]. Besides, the outcome in assay [5], in assay [6], in assay [7] and in assay [8] was inactive.

In the case of `CCOc1ccc(CCCON2C(N)=NC(N)=NC2(C)C)cc1`, the growth inhibition in assay [1] and in assay [4] was 93% (active) in each case. For the same compound, the inhibition was 65% (active) in assay [2] and 0% in assay [3]. Moreover, the outcome in assay [5], in assay [6], in assay [7] and in assay [8] was inactive.

As for `NC(N)=Nc1nc(-c2cccc(NCCCCCCCCON3C(N)=NC(N)=NC34CCCCC4)c2)cs1`, the figures for the growth inhibition in assay [1] and in assay [4] were 42% and 97% (active), respectively. Further, the inhibition is 3% in assay [2] and -2% in assay [3]. Moreover, the result in assay [5], in assay [6], in assay [7] and in assay [8] was inactive.

As to `O=C(NCc1cccc(C(F)(F)F)c1)c1ccc(-c2nc3cc(F)c(F)cc3[nH]2)cc1`, the growth inhibition was 7% in assay [1] and 97% (active) in assay [4]. Besides, the inhibition is -1% in assay [2] and 4% in assay [3]. In addition, the outcome in assay [5], in assay [6], in assay [7] and in assay [8] was inactive.

With `COc1cc(C)nc2ccc(NC(=O)Nc3ccc([N+](=O)[O-])cc3C)cc12`, the growth inhibition in assay [1] was 52% (active); in assay [4], 90% (active). Further, the inhibition in assay [2] was 10%; in assay [3], -5%. Besides, the result in assay [5], in assay [6], in assay [7] and in assay [8] was inactive.

Regarding `CC(C)CCN=C(N)Nc1ccc(OCCCCCOc2ccc(NC(N)=NCCC(C)C)cc2)cc1`, the values for the growth inhibition in assay [1] and in assay [4] were 67% (active) and 85% (active), respectively. Also, the inhibition in assay [2] is 14%; in assay [3], 6%. The result in assay [5], in assay [6], in assay [7] and in assay [8] was inactive.

Turning to `O=[N+]([O-])c1cc(/C=N/Nc2nc3ccccc3[nH]2)ccc1O`, the growth inhibition in assay [1] is 14%; in assay [4] it was 98% (active). Besides, the results for the inhibition in assay [2] and in assay [3] were -7% and -5%, respectively. Moreover, the outcome in assay [5], in assay [6], in assay [7] and in assay [8] was inactive.

Turning to `O=C(Nc1ccc(Cl)cc1)c1cc(Cl)cc2[nH]c(C(F)(F)F)nc12`, the growth inhibition in assay [1] and in assay [4] was 100% (active) throughout. For the same compound, the values for the inhibition in assay [2] and in assay [3] were 87% (active) and 2%, respectively. Further, the result in assay [5], in assay [6], in assay [7] and in assay [8] was inactive.
